Dicer processing: inhibitors of Dicer pre-microRNA processing, primary screen, biochemical, cat-ELCCA, chemiluminescence; Endoribonuclease Dicer (Homo sapiens), Q9UPY3; cat-ELCCA pre-miR-21 Dicer processing; stronger effect = higher value; z-score at 25 µM; 6% of 47,000 active; in the data active means z-score above about 3, passing the limit was not always enough;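 further: plate controls were vehicle for no effect and no enzyme for full effect; higher signal means more uncleaved substrate so more Dicer inhibition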
An asterisk follows results filed as active. This excerpt belongs to a sample that is enriched for hits.

Screening CC(=O)Nc1sc2c(c1C(=O)O)CC(C)(C)OC2 returned Dicer processing -1.3.
For Cc1ccnc(NC(c2ccccc2C)c2ccc3cccnc3c2O)c1 (centres undefined) the results were Dicer processing 2.1.
For CC(C)(C)OC(=O)N[C@@H](Cc1ccccc1)c1n[nH]c(=S)n1CC1CCCO1 (some centres undefined) the results were Dicer processing -0.18.
For Cn1c(=O)c2c(nc3n(CC4CCCO4)c(-c4ccc(Cl)cc4)cn23)n(C)c1=O (centres undefined) the results were Dicer processing 1.7.
For C=CCOC(=O)c1sc(N2C(=O)c3oc4ccccc4c(=O)c3C2c2ccc(C)cc2)nc1C (centres undefined) the results were Dicer processing 0.42.
Screening Cc1cc(N=CNO)c2ccccc2n1 returned Dicer processing -0.52.
For Cc1ccccc1-n1c(=S)[nH]c2sc(-c3ccccc3)cc2c1=O the results were Dicer processing 2.5.
`Fc1ccccc1CN1CCN(CC2CC=CCC2)CC1` (centres undefined) gave Dicer processing -0.94.
CCc1c(C)c2c(C)nn(-c3ccc(Br)cc3)c2oc1=O was read as Dicer processing 8.6.
`CCOC(=O)C1=C(N)Oc2cc(O)ccc2C1c1ccccc1` (centres undefined) gave Dicer processing 0.12.
Screening CC1CCN(C(=O)C(C(=O)c2ccc(Br)cc2)n2ccccc2=O)CC1 (centres undefined) returned Dicer processing -0.31.
`CC(C)S(=O)(=O)C/C(N)=N/OC(=O)Nc1ccccc1` gave Dicer processing 1.5.
For COC(=O)CCC1CCC(CCC(=O)OC)C1=O (centres undefined) the results were Dicer processing -0.51.
For O=C(OCc1ccc(Cl)cc1)c1cnc(Nc2cccc(C(F)(F)F)c2)nc1C(F)(F)F the results were Dicer processing 0.1.
For Nc1sccc1-c1nc2ccccc2s1 the results were Dicer processing -4.1.
CC1c2ccsc2CCN1S(C)(=O)=O (centres undefined) was read as Dicer processing -0.25.
For CCc1ccc2[nH]c(C(=O)Nc3ccc(Br)c(C)n3)cc2c1 the results were Dicer processing 44*.
`CC(C)n1cc(-c2noc(-c3cccs3)n2)c(=O)n(Cc2ccccc2)c1=O` gave Dicer processing 3.1*.
Screening O=C(NC(=O)N1CCSC1)c1c(Cl)cccc1Cl returned Dicer processing -0.67.
COc1ccc(OC)c(C2Nc3ccc4ccccc4c3C3=C2C(=O)CC(C)(C)C3)c1 (centres undefined) was read as Dicer processing 1.9.
`CCn1c2ccccc2c2cc(C3C(C(=O)OCC4CCCO4)=C(C)NC4=C3C(=O)CCC4)ccc21` (centres undefined) gave Dicer processing 0.8.
`Clc1ccc(-c2csc(Nc3ccccc3)n2)cc1` gave Dicer processing 0.33.
CN(C)c1ccc(-c2nc3n(n2)C(c2ccc(Cl)cc2)C2=C(CC(C)(C)CC2=O)N3)cc1 (centres undefined) was read as Dicer processing 3.6*.
Cc1n[nH]c(=O)nc1NCCCN(C)C was read as Dicer processing -1.4.
CC(=O)Oc1ccc2c(=O)c(Oc3ccccc3)c(C(F)(F)F)oc2c1C was read as Dicer processing 0.69.
Screening C=C(C)CSc1nnc2c(n1)[nH]c1ccccc12 returned Dicer processing 3.6*.
For C=C1SC(Nc2ccccc2OC)=NC1(C)C the results were Dicer processing -1.3.
For CCSCCOC(=O)C1=C(C)NC2=C(C(=O)CC(c3ccccc3)C2)C1c1ccc(F)cc1 (centres undefined) the results were Dicer processing -0.88.
`CN(C)/C=N/C(=S)Nc1cccc(C(F)(F)F)c1` gave Dicer processing 4.9*.
For COC(=O)c1cccc(C(=O)Oc2ccc(OC)cc2)n1 the results were Dicer processing 0.13.
Cc1ccc(CN2C(=O)C(O)(CC(=O)c3ccc(C)o3)c3cc(Cl)ccc32)cc1 (centres undefined) was read as Dicer processing 3.7*.
Screening CC(=O)N(O)CC(=O)Nc1ccccc1C(=O)c1ccccc1 returned Dicer processing 0.94.
Screening COc1ccc(C2Nc3ccccc3-c3cc(C)nn32)cc1O (centres undefined) returned Dicer processing 3.6*.
`COc1ccc(S(=O)(=O)N2CCN(Cc3ccc4c(c3)OCO4)CC2)cc1` gave Dicer processing 8.
Screening COc1ccc(S(=O)(=O)Nc2ccc3oc4c(c3c2)C(=O)CCC4)cc1 returned Dicer processing 0.14.
For C/C(=N\NC(=S)NC1CC2C=CC1C2)c1ccccc1OCC(=O)O (centres undefined) the results were Dicer processing 1.7.
CC1CCN(C(=O)CCSc2nc(-c3ccco3)cc(C(F)(F)F)n2)CC1 was read as Dicer processing 0.51.
`CCOC(=O)NC(=S)NCCCn1ccnc1` gave Dicer processing 0.28.
Screening COC(=O)c1ccc(CN2C(=O)C(=O)c3ccccc32)o1 returned Dicer processing 3.7*.
`CCOC(=O)c1c(NC(=O)CC)sc2c1CCC2` gave Dicer processing 1.4.
Screening O=C(NCc1cccnc1)C(=O)Nc1ccccc1Oc1ccc(Cl)cc1Cl returned Dicer processing -1.4.
Screening O=C(NNC(=NS(=O)(=O)c1ccccc1)NNC(=O)c1cccc(Cl)c1)c1cccc(Cl)c1 returned Dicer processing 3.1*.
`COc1ccc(OC)c(C2C(C(=O)OC3CCCCC3)=C(C)NC3=C2C(=O)CC(C)(C)C3)c1` (centres undefined) gave Dicer processing 0.89.
`Nc1nc(-c2ccccc2)c(C(=O)c2ccccc2)s1` gave Dicer processing -0.84.
`CCc1ccc(CN2CCN(S(C)(=O)=O)CC2)cc1` gave Dicer processing 3.7*.
`CC(C(=O)NNC(=S)Nc1ccccc1Cl)n1nnc(N2CCOCC2)n1` (centres undefined) gave Dicer processing -0.26.
Screening CCOC(=O)c1cc(CC)sc1NC(=O)CC1Sc2ccccc2NC1=O (centres undefined) returned Dicer processing 1.3.
`Cc1ccc(C(=O)COC(=O)C2CCC(N3C(=O)C4CCCCC4C3=O)CC2)cc1C` (centres undefined) gave Dicer processing -1.9.
Screening CC(=O)Nc1ccc(Br)cc1[N+](=O)[O-] returned Dicer processing -0.93.
Screening CSC1=NC(C)(C)CCC12C=CC(=O)C=C2 returned Dicer processing 3.2*.
Screening CCO/C=C(\C#N)S(=O)(=O)c1ccccc1 returned Dicer processing 0.98.
For CCCN1C(=O)C(O)(CC(=O)c2ccc(C)o2)c2cc(Br)ccc21 (centres undefined) the results were Dicer processing -0.06.
For Cc1ccc(Br)cc1[N+](=O)[O-] the results were Dicer processing -1.1.
`Cn1c(=O)c2c(N)c([N+](=O)[O-])c(=O)n(-c3ccccc3)c2n(C)c1=O` gave Dicer processing -4.6.
For Cn1c(=O)c2c(nc(N3CCOCC3)n2Cc2ccc(Cl)cc2)n(C)c1=O the results were Dicer processing -0.46.
`COc1ccc2[nH]c(C)c(CN(C)C3CCCCC3)c(=O)c2c1` gave Dicer processing 0.5.
For CN(NC(=O)NC(=O)c1c(Cl)cccc1Cl)c1ccccc1[N+](=O)[O-] the results were Dicer processing 0.34.
For O=C(O)c1ccccc1S(=O)c1cc(C(=O)O)c(S(=O)c2ccccc2C(=O)O)cc1C(=O)O (centres undefined) the results were Dicer processing -0.21.
